Measurements from PubChem BioAssay AID488837 (National Center for Advancing Translational Sciences (NCATS), 2010).
About 20 (0.006%) of roughly 330,000 compounds were called active. Another 1% or so got no clear call; they are omitted. Calls come from the whole dose curve; as a rule, active = well fitted inhibition curve with a large enough effect; inconclusive = small, poorly fitted or top-dose-only effect, or effect the other way; inactive = flat fitted curve, though single readings scatter. The list comes from a sample in which actives are over-represented; it also holds similar structures and randomly drawn compounds.

What follows are molecules tested against Protein phosphatase EYA2 (Homo sapiens) (UniProt O00167) (assay: qHTS Assay for Inhibitors of the Phosphatase Activity of Eya2). Conditions: recombinant Eya2, OMFP fluorescence dephosphorylation (OMFP is methylfluorescein phosphate); series mostly up to 76.9 µM; activity, negative = inhibition: at the top concentration.
Protein phosphatase EYA2 (Homo sapiens), sequence (O00167 whole entry, looked up, the tested form may be a part): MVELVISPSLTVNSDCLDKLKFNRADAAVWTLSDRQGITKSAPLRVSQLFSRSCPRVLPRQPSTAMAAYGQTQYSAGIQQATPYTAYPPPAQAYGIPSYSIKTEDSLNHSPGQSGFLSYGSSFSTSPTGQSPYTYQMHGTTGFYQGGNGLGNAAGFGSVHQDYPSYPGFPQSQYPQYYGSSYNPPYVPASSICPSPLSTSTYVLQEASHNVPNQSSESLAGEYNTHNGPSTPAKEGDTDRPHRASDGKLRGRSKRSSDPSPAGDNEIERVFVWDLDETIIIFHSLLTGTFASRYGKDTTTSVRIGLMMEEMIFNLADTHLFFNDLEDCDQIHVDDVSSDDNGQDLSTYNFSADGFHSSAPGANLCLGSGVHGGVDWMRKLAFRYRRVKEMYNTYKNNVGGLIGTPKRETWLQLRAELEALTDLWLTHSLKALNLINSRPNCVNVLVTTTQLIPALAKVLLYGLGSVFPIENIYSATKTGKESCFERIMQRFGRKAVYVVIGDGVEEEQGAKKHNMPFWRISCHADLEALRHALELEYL
From the text: The Eya family of proteins are essential co-activators of the Six1 transcription factor. Six1 is a developmental gene that is abnormally re-expressed in a large percentage of breast cancers. This over-expression plays a causal role in the initiation and metastatic development of breast cancers. The Eya family of proteins was also found to contain a unique HAD phosphatase domain with protein tyrosine phosphatase activity which can potentially play a role in Six1-mediated breast tumorigenesis. […] We have developed and optimized a 1536 well fluorescence-based HTS assay targeting the phosphatase activity of Eya2. Inhibitors found against Eya2 could serve as potential therapeutic tools to inhibit Six1-mediated breast tumorigenesis and to increase the efficiency of radiation and certain chemo therapy. These inhibitors could also be used as chemical probes to study the function of Eya2's phosphatase activity and its role in Six1-mediated breast tumorigenesis.
The Eya2 enzyme was kindly provided by the laboratory of Dr. Rui Zhao. The 3-O-methyl-fluorescein phosphate (OMFP) substrate and all buffer reagents were purchased from Sigma Aldrich. qHTS Assay Setup: 1. Buffer- 50 mM HEPES pH 7.5, 50 mM NaCl, 5 uM MgCl2, 0.05% BSA, 1 mM DTT. 2. OMFP Stock- 10 mM solution prepared in 100% DMSO and stored in single use aliquots at -20C. Assay Procedure- 1. Dispense 1.5 ul per well of Eya2 at 0.2 uM in black medium binding 1536 well Greiner plate 2. Transfer 23 nl of compound and control compound (EGTA) to plate 3. Incubate at ambient for 10 minutes 4. Dispense 1.5 ul per well of OMFP at 50 uM 5. Incubate at ambient for 10 minutes 6. Read on ViewLux using Excitation = 485 nm, Emission = 525 nm
% is set by controls: 0 for no effect and ±100 for the full control effect.

activity, negative = inhibition, inactive:
O=C(O)C1CCC(CNS(=O)(=O)c2ccc(Br)cc2)CC1 (centres undefined) 14%, O=C1CCC([N+](=O)[O-])C(c2ccccc2Br)N1 (centres undefined) 5.36%, COC(=O)c1sc(NC(=O)COC(=O)C2CCC2)c(C(=O)OC)c1C 28.3%, CCOC(=O)c1c(CNCc2ccccc2F)c2sc(C)cc2n1C -6.49%, COC(=O)N1CN(C(=O)OC)CN(C(=O)OC)C1 14.1%, CC1CCN(S(=O)(=O)c2ccc3[nH]c(=O)ccc3c2)CC1 6.46%, CCS(=O)(=O)c1ccc(-c2cccc(NC(=O)c3ccc(Br)o3)c2)nn1 -2.59%, Cc1ccc2c(Cl)c(C(=O)NCCCn3ccnc3)sc2c1 2.59%, CC(C)CCNC(=O)CCNS(=O)(=O)c1ccc(Cl)cc1 -4.21%, O=C(NCc1cccnc1)c1ccc(CS(=O)(=O)c2ccc(Br)cc2)o1 3.3%, CC(=O)c1c(N2CCOCC2)nc(=S)n(Cc2ccccc2)c1C 4.93%, O=C(Nc1ccc(OCC(=O)N2CCOCC2)cc1)c1cc(F)c(F)cc1Cl 5.38%, Cc1cc(C(=O)Nc2ccc(C)c(S(=O)(=O)N3CCOCC3)c2)c2ccccc2n1 23.5%, COc1ccc(CCNc2ncnc3c2nnn3Cc2ccccc2)cc1 4.06%, O=C1OCCN1C(=O)[C@H]1[C@H](c2ccc(F)cc2)C(c2ccccc2)=NN1c1ccc(Br)cc1 0.72%, Cc1ccc(NC(=O)N2CCSc3ccccc32)cc1 2.21%, Cc1cc(SCC(=O)NCCN2C(=O)CSC2=O)nc2ccccc12 8.83%, S=c1[nH]ccn1-c1ccc(Cl)cc1 -6.66%, CCCOc1cccc(C(=O)Nc2ccccc2C(=O)N2CCN(C)CC2)c1 -6.6%, COc1ccc2c(C)cc3nnnn3c2c1 -1.07%, CN(C)N(C)C(=O)C(O)(c1ccccc1)c1ccccc1 6.78%, COc1ccc2[nH]c(C)c(CCN(Cc3cccs3)C(=S)Nc3ccccc3OC)c2c1 6.34%, O=c1ccc2cc(S(=O)(=O)N3CCN(c4ccccc4)CC3)ccc2o1 -2.55%, O=S1(=O)N=C(N(CCO)/N=C/c2ccccc2F)c2ccccc21 -2.65%, O=C(CCc1nnc2ccc(NCCCN3CCCC3=O)nn12)NCc1ccccc1Cl -3.71%, CC(=O)N1CCN(c2ccccc2NC(=S)NC(=O)c2cc3ccccc3o2)CC1 -8.6%, COc1ccc(NS(=O)(=O)c2cc(NC(=O)COc3ccccc3F)ccc2OC)cc1 -21.5%, O=C(CSc1nnc(SCc2ccc(F)cc2)s1)Nc1ccc(C(=O)O)cc1 -1.18%, O=C(CS(=O)(=O)c1ccc(C(F)(F)F)cn1)NNC(=O)c1ccccc1 18.3%, O=C(CCc1ccc(S(=O)(=O)N2CCOCC2)cc1)Nc1ccc2ccccc2c1 -1.59%, N#CC1=C(N)N(c2ccc(F)cc2)C(=O)C1 32.7%, NC(=O)C1CCCN(CC(=O)N2CCN(c3ccccc3)CC2)C1 (centres undefined) -2.7%, CC[C@@]1(C(=O)OC)N[C@H](CN(C)C(C)=O)[C@@H]2C(=O)N(C)C(=O)[C@@H]21 -14.2%, COc1ccc(C(=O)N2CCCN(C)CC2)c(OC)c1 14.4%, COC(C)(C)[C@]12CC(O)(C(C)C)ON1[C@H]1CCCCC1N2O (some centres undefined) -10.2%, O=C(c1ccc(Cl)cc1)N1N=C(c2ccccn2)CC1(O)C(F)(F)F (centres undefined) 22.7%, COc1ccc(Cl)cc1NC(=O)CCS(=O)(=O)c1ccc(Br)cc1 10.2%, COC(=O)c1ccccc1NC(=O)CSc1n[nH]c(-c2ccncc2)n1 -1.81%, CCCCNS(=O)(=O)c1ccc(S(=O)(=O)n2cnc3ccccc32)cc1 -2.93%
